Test results published in PMC6792352, “Limited Chemical Structural Diversity Found to Modulate Thyroid Hormone Receptor in the Tox21 Chemical Library” (Environmental Health Perspectives, 2019).
Counter-ions that a name gives are not always drawn.

tested on: thyroid hormone receptor (endogenous TRα and TRβ); design: species or system GH3-TRE-Luc (rat pituitary); GH3-TRE-Luc luciferase reporter, antagonist mode against 1 nM T3, loss of signal, qHTS; conditions: read-out: Average AC50 (uM) GH3-TRE-Antag, antagonist mode, 1 nM T3, no GH3 cytotoxicity hit

Row | SMILES | AC50
1 | CC/C=C\CC/C=C/C(OCC)OCC [(2E,6Z)-1,1-diethoxynona-2,6-diene] | 61.1 µM
2 | CC1(C)N=C(N)N=C(N)N1c1ccc(Cl)cc1 [Cycloguanil hydrochloride] | 28.6 µM
3 | CC1(C)C(/C=C(\Cl)C(F)(F)F)C1C(=O)OC(C#N)c1cccc(Oc2ccccc2)c1 (stereo not drawn) [alpha-Cyhalothrin] | 26.1 µM
4 | O=c1oc2ccccc2c(O)c1C1CCCc2ccccc21 (centres unmarked) [Coumatetralyl] | > 90 µM
5 | O=[N+]([O-])c1cc[n+]([O-])cc1 [4-Nitropyridine-1-oxide] | 80.5 µM
6 | CCN(CCCc1ccccc1)CCCc1ccccc1 [Alverine citrate] | 10.8 µM
7 | Cc1ccc2nc(N)[nH]c(=O)c2c1Sc1ccncc1 [Nolatrexed dihydrochloride] | 4.76 µM
8 | c1ccc(-c2cccc(-c3ccccc3)c2)cc1 [1,1':3',1''-Terphenyl] | 50.3 µM
9 | CC(C)(C)NC(=O)[C@H]1CC[C@H]2[C@@H]3CC[C@H]4NC(=O)C=C[C@]4(C)[C@H]3CC[C@]12C [Finasteride] | > 20 µM
10 | CC(=O)Oc1ccc(C2(c3ccc(OC(C)=O)cc3)Oc3ccccc3NC2=O)cc1 [Bisoxatin acetate] | 3.76 µM
11 | NC(=O)N(O)[C@@H]1COc2cc(OCc3ccccc3)ccc21 [SB202235] | 85 µM
12 | Cc1ccccc1C(=O)Nc1ccc(C(=O)N2CCCC(O)c3cc(Cl)ccc32)c(C)c1 (centres unmarked) [Tolvaptan] | 21.9 µM
13 | CCCCCCCCCCCC(=O)OCC(O)CO (centres unmarked) [1-Monolaurin] | 47.2 µM
14 | COc1ccc(-c2cc(=S)ss2)cc1 [Anethole trithione] | > 50 µM
